IL1B NFkB pot – enhances IL-1B driven NFkB nuclear translocation; HUVEC IL-1B NFkB p65 nuclear translocation imaging; 94,000 compounds, 0.3% hits; activation, % at 2 µM;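 active means activation above 40%, about the mean plus 3 SD, also judged a hit on visual image review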;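 further: percent activation is computed from the nuclear over cytoplasmic p65 intensity ratio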
VCAM1 TNFa inh – reduces TNF alpha induced VCAM1 expression in HUVEC; 95,000 compounds, 0.48% hits; HUVEC TNFa-induced VCAM-1 immunofluorescence, high-content imaging; inhibition, % at 2 µM;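 active means inhibition above the batch mean plus 3 SD, with images confirmed as a hit by eye, cut at about 37% in these data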;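 further: 0% = TNF-stimulated DMSO wells and 100% = unstimulated control wells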
TNFa cytotox – toxic to HUVEC cells under TNF alpha stimulation. HUVEC TNFalpha-stimulated, Hoechst cell count, imaging. cell count reduction, % at 2 µM. 93,000 compounds, 0.17% hits;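 active means cell count reduction exceeding the screen mean by over 5 SD, scaled to untreated wells per plate, cut at about 78% in these data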;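 further: cells counted after 24 h of TNF alpha exposure following the 1 h pretreatment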
Phagocytosis inh – macrophage phagocytosis inhibition; 110,000 compounds, 0.07% hits; J774A.1 macrophage IgG-bead phagocytosis, imaging; inhibition, % at 5 µM;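 active means inhibition above the mean of the plate negative controls plus 5 SD, cut at about 13% in these data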;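 further: phagocytic index as fraction of beads internalized from green versus red external bead signal; plate controls were DMSO negative control for no effect and cytochalasin-D positive control for full effect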
HUVEC tox IL1B – HUVEC cytotoxicity counter-screen, IL-1B stimulated; HUVEC cell count loss, Hoechst imaging; cell count reduction, % at 2 µM; 94,000 compounds, 0.41% hits; AID 845;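 active means cell count reduction more than 3 SD above the screen-wide mean, cut at about 70% in these data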;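 further: normalized per plate to untreated control cells as the no-loss baseline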
NFkB transloc inh – blocks IL-1B driven NFkB nuclear translocation in HUVEC cells. 94,000 compounds, 0.43% hits. inhibition, % at 2 µM. AID 796. HUVEC IL-1B NFkB p65 nuclear translocation imaging;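 active means inhibition above about 30% together with a positive call from visual inspection of the well image, limit read from the data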;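 further: nuclear over cytoplasmic p65 intensity ratio measured by imaging; 0% = IL-1B stimulated DMSO wells and 100% = unstimulated DMSO wells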
An asterisk follows results filed as active. The list is not random: actives were taken first. Their share in the collection is about 1.2%.

What do the screens show for `CC(C)n1nnnc1CN1CCN(C)CC1`?
IL1B NFkB pot: 3; VCAM1 TNFa inh: -11; TNFa cytotox: -12; Phagocytosis inh: -1; HUVEC tox IL1B: 10; NFkB transloc inh: -4

What do the screens show for `CNC(=O)OCc1n(C)cc[n+]1C`?
Phagocytosis inh: 0

Results for CCCCn1c(O)c(C(C)=NC(Cc2c[nH]c3ccccc23)C(=O)OC)c(=O)[nH]c1=O (stereo unspecified) ?
IL1B NFkB pot: 32; VCAM1 TNFa inh: 2; TNFa cytotox: -9; Phagocytosis inh: -1; HUVEC tox IL1B: 8; NFkB transloc inh: -32

What do the screens show for `COC(=O)C1CN(C#N)N(c2ccc(Cl)cc2)C12c1ccccc1-c1ccccc12` (stereo unspecified)?
IL1B NFkB pot: -65; HUVEC tox IL1B: 21; NFkB transloc inh: 65*

How did CN1/C(=C\C=C\C2=[N+](C)c3ccc4ccccc4c3C2(C)C)C(C)(C)c2ccccc21 do in these assays?
IL1B NFkB pot: -11; VCAM1 TNFa inh: 84*; TNFa cytotox: 28; HUVEC tox IL1B: -24; NFkB transloc inh: 10

What do the screens show for `O=C1C(=O)c2ccccc2-c2ccccc21`?
IL1B NFkB pot: 32; VCAM1 TNFa inh: 84*; TNFa cytotox: 41; Phagocytosis inh: 0; HUVEC tox IL1B: 25; NFkB transloc inh: -32

Results for Nc1nnc(CCN2CCCCC2)s1 ?
IL1B NFkB pot: 12; VCAM1 TNFa inh: 4; TNFa cytotox: -14; HUVEC tox IL1B: -78; NFkB transloc inh: -12

Results for CCN(CC)CCN=Cc1c(O)n(Cc2ccccc2)c(=O)[nH]c1=O ?
IL1B NFkB pot: 11; VCAM1 TNFa inh: 1; TNFa cytotox: -3; Phagocytosis inh: 104*; HUVEC tox IL1B: -8; NFkB transloc inh: -11

What do the screens show for `CN1CCC(n2nccc2N)CC1`?
IL1B NFkB pot: -36; VCAM1 TNFa inh: -2; TNFa cytotox: -26; Phagocytosis inh: -1; HUVEC tox IL1B: 16; NFkB transloc inh: 36*

How did C=CCOC(=O)C1=C(C)OC(N)=C(C#N)C12C(=O)N(CN1CCOCC1)c1ccccc12 (stereo unspecified) do in these assays?
IL1B NFkB pot: -6; VCAM1 TNFa inh: 88*; TNFa cytotox: 91*; Phagocytosis inh: 0; HUVEC tox IL1B: -7; NFkB transloc inh: 6

Results for CC1CCC/C=C/C2CC(O)CC2C(O)/C=C/C(=O)O1 (stereo unspecified) ?
IL1B NFkB pot: -3; VCAM1 TNFa inh: 94*; TNFa cytotox: 87*; Phagocytosis inh: 3; HUVEC tox IL1B: -19; NFkB transloc inh: 3

Results for OCC12CO[C@@H]3c4ccccc4[C@H](OC1)N32 (stereo partly specified) ?
IL1B NFkB pot: 17; VCAM1 TNFa inh: 4; TNFa cytotox: -14; Phagocytosis inh: 1; HUVEC tox IL1B: 5; NFkB transloc inh: -17

What do the screens show for `Cc1ccc2c(c1)CC1(CN2C)C(=O)NC(=O)N(C(C)C)C1=O` (stereo unspecified)?
IL1B NFkB pot: 9; VCAM1 TNFa inh: 3; TNFa cytotox: -15; Phagocytosis inh: -1; HUVEC tox IL1B: 14; NFkB transloc inh: -9

Results for Cc1ccc2c(c1)C1CN(C)CCC1N2C(=O)Nc1cccc(C(F)(F)F)c1 (stereo unspecified) ?
IL1B NFkB pot: -30; VCAM1 TNFa inh: 21; TNFa cytotox: -20; HUVEC tox IL1B: 40; NFkB transloc inh: 30*

What do the screens show for `CCOC(=O)C1=C(C)OC(N)=C(C#N)C12C(=O)N(C)c1ccccc12` (stereo unspecified)?
IL1B NFkB pot: -5; VCAM1 TNFa inh: 10; TNFa cytotox: -4; HUVEC tox IL1B: -2; NFkB transloc inh: 5

How did COc1ccc(Oc2cc(NC(=O)c3nn(C)cc3[N+](=O)[O-])cc([N+](=O)[O-])c2)cc1 do in these assays?
IL1B NFkB pot: 8; VCAM1 TNFa inh: 90*; TNFa cytotox: 39; Phagocytosis inh: -1; HUVEC tox IL1B: -7; NFkB transloc inh: -8

What do the screens show for `CC(=NCCCO)c1c(O)n(Cc2ccccc2)c(=O)[nH]c1=O`?
IL1B NFkB pot: -10; VCAM1 TNFa inh: 94*; HUVEC tox IL1B: 15; NFkB transloc inh: 10

How did O=C(c1ccc2c(c1)ncn2C1CCCCC1)N1CCC2(CC1)OCCO2 do in these assays?
IL1B NFkB pot: 7; VCAM1 TNFa inh: 92*; TNFa cytotox: 80*; HUVEC tox IL1B: 16; NFkB transloc inh: -7

What do the screens show for `Clc1ccccc1CNC1CN2CCC1CC2` (stereo unspecified)?
Phagocytosis inh: -7

Bioassay records from PubChem.
